# Screening data (PubChem)
# A selection: hits, their analogues and other compounds. The true share with any hit is near 2%.
# CHO-K1 Ca PAM = nonselective activator or artifact in parental CHO-K1 calcium assay; ATP EC20, Fluo-8 calcium fluorescence; 0% at ATP EC20, 100% at ATP max; activation, % at 3 µM; 360,000 compounds, 0.02% hits;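 active means activation above the run cutoff, the mean activation of all test compounds plus 3 SD, cut at about 40% in these data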;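 further: peak over basal fluorescence ratio in a 140 s read after ATP addition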
# CHRM4 agonist = CHRM4 agonism in calcium assay; CHO-K1 hM4/Gqi5, Fluo-8 calcium fluorescence; vehicle 0%, full acetylcholine response 100%; 360,000 compounds, 0.14% hits; activation, % at 3 µM; P08173; AID 624127;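 active means activation above the run mean over all test wells plus 3 SD, cut at about 32% in these data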;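 further: peak over basal fluorescence ratio per well then scaled between controls; 0% = DMSO wells and 100% = acetylcholine at EC100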
# Target sequence (P08173 whole entry, looked up): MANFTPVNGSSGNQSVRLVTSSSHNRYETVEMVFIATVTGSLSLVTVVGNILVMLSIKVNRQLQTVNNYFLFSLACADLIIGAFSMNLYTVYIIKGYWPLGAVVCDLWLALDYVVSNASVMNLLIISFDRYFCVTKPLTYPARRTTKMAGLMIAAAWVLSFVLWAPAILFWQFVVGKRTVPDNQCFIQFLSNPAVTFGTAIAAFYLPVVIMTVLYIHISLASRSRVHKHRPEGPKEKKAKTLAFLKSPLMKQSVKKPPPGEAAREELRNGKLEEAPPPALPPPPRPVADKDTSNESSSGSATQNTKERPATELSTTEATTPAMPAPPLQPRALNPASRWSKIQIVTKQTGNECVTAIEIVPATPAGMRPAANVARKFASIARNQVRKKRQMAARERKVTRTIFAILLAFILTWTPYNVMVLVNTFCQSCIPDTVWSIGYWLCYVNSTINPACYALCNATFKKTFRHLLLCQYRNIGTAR
# M4 PAM = potentiates acetylcholine response at human M4 receptor. CHO-K1 hM4/Gqi5, Fluo-8 calcium fluorescence, ACh EC20; 0% = ACh EC20, 100% = maximal ACh. activation, % at 3 µM. 360,000 compounds, 0.4% hits. AID 624126;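 active means activation above its plate's cutoff, the mean activation of sample wells plus 3 SD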
# M4 antag = blocks acetylcholine activation of human M4 receptor; P08173; CHO-hM4 cells, ACh EC80, Fluo-8 calcium fluorescence; inhibition, % at 3 µM; 360,000 compounds, 0.73% hits; AID 624125;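 active means inhibition above its plate's cutoff, the mean inhibition of sample wells plus 3 SD, cut at about 27% in these data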;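 further: 0% = acetylcholine EC80 with DMSO and 100% = DMSO without agonist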
# CHO-K1 Ca ag = nonselective activator or artifact in parental CHO-K1 cells; Fluo-8 calcium fluorescence; scaled to maximal ATP response, vehicle zero; activation, % at 3 µM; 360,000 compounds, 0.48% hits; in the data active means activation above about 15%;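 further: untransfected CHO-K1 host cells lacking M1 receptor as counterscreen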
# CHO-K1 Ca antag = counter-screen for M1 antagonists: effect in parental CHO-K1 cells. 360,000 compounds, 0.6% hits. AID 602250. inhibition, % at 3 µM. ATP-induced calcium, Fluo-8 fluorescence;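 active means inhibition above a per-plate cutoff, the plate's mean sample inhibition plus 3 SD, cut at about 24% in these data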;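 further: 0% = DMSO plus EC80 ATP and 100% = DMSO alone without ATP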
# * hit, by the source's call.
SMILES,CHO-K1 Ca PAM,CHRM4 agonist,M4 PAM,M4 antag,CHO-K1 Ca ag,CHO-K1 Ca antag
COc1ccc(C(C)(O)c2nc(-c3cccc(F)c3)cs2)cc1 (stereo not drawn),1,3,0,-6,2,0
OC[C@@H]1CN(Cc2ccncc2)C[C@H](n2cnc3c(NC4CC4)ncnc32)O1,19,1,7,-6,0,-11
CC1CCCN(c2nc3ccsc3c(=O)s2)C1 (stereo not drawn),2,-3,-29,28*,0,6
C#CCn1c(S(=O)(=O)Cc2ccccc2Cl)nc(-c2ccccc2)c1-c1ccccc1,18,-1,-5,2,0,-5
Cc1cc(SCC(=O)N(C)CC(=O)Nc2ccc(F)cc2)nc2ccccc12,-9,4,21*,-5,1,10
CCCCCOCC1CC(C/C(C)=N/Nc2nc(-c3ccccc3)cs2)C(=O)O1 (stereo not drawn),10,1,15,-10,0,8
CC1CCCCN1C(=O)CSc1nnc(-c2cccs2)o1 (stereo not drawn),-10,1,0,-1,0,9
CN(C)c1ccc(/C=C2\Oc3ccc(C#Cc4cccc(N)c4)cc3C2=O)cc1,-13,96*,-21,14,10,2
O=C(Cc1ccccc1)Nc1ccc(NC(=O)c2ccco2)nc1,-4,3,-2,1,0,25*
COc1ccc(CCNC(=O)CCC(=O)NC2CCCC(C)C2C)cc1OC (stereo not drawn),6,1,0,1,-1,29*
CCSc1nnc(NC(=O)CSc2nc3c(c(=O)n2CCOC)SC(C)C3)s1 (stereo not drawn),20,0,-12,32*,0,-7
CC(=O)Nc1cc(F)c2c(c1F)Cc1cc(F)ccc1-2,11,4,-1,0,1,-9
O=C(COC(=O)c1ccccc1NS(=O)(=O)c1ccc(Cl)cc1)NCc1ccccc1,-7,2,21*,0,0,6
CCOC(=O)c1ccc(NC(=O)c2ncn3c2C(=O)N[C@H](C)C3)cc1,-4,0,17*,-23,0,-12
C[C@H](CO)N1C[C@H](C)[C@@H](CN(C)S(=O)(=O)c2cn(C)cn2)Oc2ccc(NC(=O)C3CC3)cc2C1=O,21,2,4,-5,1,-9
O=C(/C=C/c1ccc(-c2ccccc2[N+](=O)[O-])o1)c1ccc(Br)cc1,15,1,5,1,1,-17
Nc1ccc(S(=O)(=O)Nc2cc(Cl)c(N)c(Cl)c2)cc1,6,2,0,-10,0,0
COc1ccc(C(C)=O)cc1COC(=O)CSC(C)C(=O)Nc1cc(C)on1 (stereo not drawn),12,1,-1,-22,0,1
CCn1c(SCC(=O)N2CCCCC2C)nnc1-c1ccco1 (stereo not drawn),-6,1,-6,5,0,-13
Cc1ccc(N2CC(O)(c3cccs3)[N+]3=C2CCCC3)cc1 (stereo not drawn),-9,1,-27,40*,0,-13
COc1ccc(C(=O)C2CCN(C(=S)NCCc3ccc(OC)c(OC)c3)CC2)cc1,1,21,-17,-8,18*,-6
Nc1ccc(NC(=O)c2ccccc2)c2c1C(=O)c1ccccc1C2=O,-10,0,16,2,0,26*
Cc1ccc(NC(=O)c2cc([N+](=O)[O-])ccc2N2CCOCC2)cc1S(=O)(=O)N(C)C,13,6,-44,49*,3,-13
CCc1ccc(Nc2n[n+](-c3ccccc3)c(-c3ccc(OCc4ccccc4)cc3)s2)cc1,30,10,-10,-1,0,-10
CC(=O)c1c(C)[nH]c(C(=O)O)c1C,-13,1,-6,-1,0,-2
SMILES,CHO-K1 Ca PAM,CHRM4 agonist,M4 PAM,M4 antag,CHO-K1 Ca ag,CHO-K1 Ca antag
Cc1cc(NC(=O)CSc2ccc3nnc(CCNC(=O)c4ccccc4)n3n2)no1,12,1,30*,-3,0,-27
CN(C)/C=C(\C#N)S(=O)(=O)c1ccc(Cl)cc1,-6,1,5,-20,0,-11
CC12CCC(C(=O)NNC(=O)c3ccccc3)(OC1=O)C2(C)C (stereo not drawn),-20,0,-4,0,0,18
S=C1N(c2ccccc2)C(c2ccc(Cl)cc2)N2CCCN12 (stereo not drawn),7,0,-19,42*,0,-3
Cc1csc(=O)n1CC(=O)OCc1nnc(-c2ccc([N+](=O)[O-])cc2)o1,-2,2,23*,-12,0,-20
Cc1cc(C)cc(N(C(=O)c2snc(C(N)=O)c2N)C(C(=O)NCC2CCCO2)c2ccc(C)o2)c1 (stereo not drawn),13,2,3,1,0,-7
CCOc1ccc(N=C2Sc3nc4ccc(C)cc4cc3CN2CCOC)cc1,-12,1,-3,-8,0,-6
CN(C)CC/C=C1\c2ccc(F)cc2Sc2cc(F)c(Cl)cc21,19,14,-18,99*,2,0
Cc1cc(C)c2c(=O)n(CC(=O)Nc3cccc(Cl)c3C)sc2n1,3,67*,-37,70*,19*,4
Cc1ccc(NC(=S)NCc2ccccc2)cc1[N+](=O)[O-],-14,11,-13,12,12,20
CCN(c1ccccc1)S(=O)(=O)c1ccc(NC(=O)c2nc(S(C)(=O)=O)ncc2Cl)cc1,-9,36*,-15,75*,6,18
COc1ccc(NC(=O)Cn2nnc(-c3ccccc3NS(=O)(=O)c3ccc(OC)cc3)n2)cc1,26,2,-4,4,1,-6
Cc1ccc(COc2ccsc2C(=O)O)cc1,18,1,-2,-14,15*,0
CCCNC(=O)c1cc(C2CCCCN2C(=O)CCCc2ccccc2)on1 (stereo not drawn),-24,3,-8,1,1,25*
C#CCN(C)CC/C=C1\c2ccccc2CSc2ccccc21,7,-2,-15,32*,0,-14
CNc1nc(NCc2cccc(OC)c2)c2sccc2n1,-11,11,-7,1,7,20
O=Cc1c(Nc2cccc(C(F)(F)F)c2)nc2ccccn2c1=O,-7,1,16*,-19,1,-7
CC1=CCC2C(=O)N(c3ccc4ccccc4n3)C(=O)C2C1 (stereo not drawn),-5,0,-6,10,0,12
CCN(CC)S(=O)(=O)c1ccc(OC)c(NC(=O)c2ccc([N+](=O)[O-])cc2)c1,7,2,3,6,0,-1
